# FUS yeast rescue = qHTS for Suppressors of FUS Proteinopathy: Primary screen using FUS-linked yeast assay; S. cerevisiae FUS-expressing, growth rescue, OD600, 24 h; Potency, µM (doses to about 76.6 µM), usual class: activators; 390,000 tested, 0.24% active;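 further: plate controls were DMSO vehicle for no effect and reference control for full effect; nearly all actives have a fitted effect of over 55% in size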
#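 Toxicity suppression screen in FUS-yeast. Cells induced with 2% galactose, starting OD 0.005, treated 24hr at 30C with compounds at multiple final concentrations; growth by OD600.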
# aSyn rescue = qHTS of alpha-syn Inhibitors | Yeast expressing alpha-synuclein, growth rescue, BacTiter-Glo, 24 h | Potency, µM (doses to about 46.1 µM), without a hit: at the top dose growth rescue (activation), usual class: activators | 370,000 tested, 0.14% active; further: % of control where 0% means no effect; nearly all actives have a fitted effect of over 65% in size
#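 Readout is rescue of growth in alpha-synuclein-expressing yeast, so inhibitors of toxicity appear as activators. Growth after 24 hr at 30 deg C in galactose medium is quantified by luminescence.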
# Abeta yeast res = qHTS for compounds that reverse cellular toxicity of Amyloid beta (A-beta) peptide in yeast: Primary Screen; yeast expressing A-beta42, growth rescue, OD600, 48 h; response scale: 0% DMSO, 100% iron-clioquinol control; Potency, µM (top dose mostly 46.1 µM), most hits filed as activators; 410,000 tested, 0.063% active; further: nearly all actives have a fitted effect of over 55% in size
#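 Yeast growth medium received pinned compounds, then yeast cells expressing toxic A-beta were added; plates incubated at 30 C for 48 hr. Growth read as absorbance at 600 nm, normalized to DMSO and equimolar FeCl3 plus clioquinol controls.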
# PTAP TSG101 blk = qHTS Assay for Iinhibitors of HIV-1 Budding by Blocking the Interaction of PTAP/TSG101; Fluorescence polarization, FITC-PTAP peptide / Tsg101 binding; Potency, µM (titrated, usually from 115 µM), without a hit: top-dose activity change, negative = inhibition, most hits filed as inhibitors; 340,000 tested, under 10 active; active means well fitted inhibition curve with a large enough effect in the main read-out, with a control signal flat, not every such curve was filed as active; inconclusive means small, poorly fitted or top-dose-only effect, or effect the other way, or a change in a side signal; inactive means no such curve, though single readings can be large or run the other way; further: % of control where 0% means no effect
# Target sequence (Q99816 whole entry, looked up): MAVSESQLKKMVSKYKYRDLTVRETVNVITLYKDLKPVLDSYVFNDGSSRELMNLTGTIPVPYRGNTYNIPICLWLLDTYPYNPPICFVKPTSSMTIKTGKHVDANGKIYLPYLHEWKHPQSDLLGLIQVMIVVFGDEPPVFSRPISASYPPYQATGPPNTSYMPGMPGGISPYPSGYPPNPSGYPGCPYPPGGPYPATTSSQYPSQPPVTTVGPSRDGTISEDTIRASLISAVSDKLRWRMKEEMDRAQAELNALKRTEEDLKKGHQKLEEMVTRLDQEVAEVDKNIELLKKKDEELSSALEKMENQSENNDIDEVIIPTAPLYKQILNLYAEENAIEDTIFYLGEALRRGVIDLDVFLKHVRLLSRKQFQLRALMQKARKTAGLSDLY
#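 Steps: Tsg101 binding domain dispensed (10 uM final), compounds pinned in DMSO, FITC-labeled PTAP-motif peptide added (50 nM final); after 20 min binding at room temperature, polarization measured.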
# TDP-43 yeast inh = qHTS of TDP-43 Inhibitors; TDP-43 expressing yeast growth rescue, BacTiter-Glo, 24 h; Potency, µM (series often up to 46.1 µM), for the others: at the highest dose growth rescue (activation), usual class: activators; 410,000 tested, 1.8% active; AID 652104, 2013; further: % of control where 0% means no effect; nearly all actives have a fitted effect of over 50% in size
#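 Luminescence from BacTiter-Glo reports growth of TDP-43-expressing yeast after 24 hr at 30 deg C with compound. Cells were raffinose-pregrown to mid-log, then seeded in galactose medium at OD600=0.02.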
# * = called active by the depositor; i = inactive; u = inconclusive; x = not tested or not shown; ! = a repeat was not active; [ ] = remark or other dose. A selection: hits, their analogues and other compounds. The true share with any hit is near 2.1%. Unless noted, the call rests on the fitted dose curve; in most records, active means well fitted curve in the direction sought with a large enough effect; inconclusive means small, poorly fitted or top-dose-only effect, or another doubt; inactive means no such curve, though single readings can be large; an effect the other way counts as inactive or inconclusive. Potency means the concentration at half of the fitted maximal effect.
SMILES,FUS yeast rescue,aSyn rescue,Abeta yeast res,PTAP TSG101 blk,TDP-43 yeast inh
O=C(CSc1ncc(-c2ccccc2)[nH]1)Nc1ccccc1,i,-5.3%,i,-0.2%,0.0%
O=C(Nc1cccc(C(F)(F)F)c1)c1sc(Cl)nc1C(F)(F)F,i,-23.0%,10µM*,-1.3%,12.6µM*
COc1ccc(NC(=O)N(C)C[C@H]2Oc3c(NC(=O)Nc4ccc(C(F)(F)F)cc4)cccc3C(=O)N([C@H](C)CO)C[C@@H]2C)cc1,25.1µM*,-11.2%,i,-0.5%,-11.7%
N/C(=N\OC(=O)CCC1CCCC1)c1ccc([N+](=O)[O-])cc1,i,-17.6%,i,1.1%,20µM*
CCCCNC(=O)CSc1nc2nc(C)c(Cc3c(F)cccc3Cl)c(C)n2n1,i,x,i,x,17.7%
CCOC(=O)c1cc2c(=O)n3ccccc3nc2n(Cc2ccco2)c1=NC(=O)c1cccnc1,31.6µM*,-0.1%,i,-12.0%,-1.0%
CCOC(=O)C1=C(C)Nc2nc(SCC)nn2C1c1ccc(OC)cc1 (centres undefined),i,4.0%,i,-2.7%,7.0%
CSc1ccccc1NC(=O)c1cc(C(C)C)on1,i,1.4%,i,-2.9%,11.2µM*
CCCOc1ccc(N2C(=O)CC(N(Cc3ccccc3)N=O)C2=O)cc1 (centres undefined),i,-0.2%,i,-4.8%,20µM*
CC(C)NC(=O)C1(C)Cc2c(-c3ccc(N(C)C)cc3)ccnc2O1 (centres undefined),i,-0.2%,i,x,3.8%
Cc1nc2ccccc2nc1C,x,2.3%,x,x,x
O=C(Nc1nccs1)C(Br)C(Br)c1ccccc1 (centres undefined),i,0.4%,i,-0.4%,10µM*
O=C(C1CCCN(c2ncnc3c2nc2n3CCCCC2)C1)N1CCN(c2cccc(Cl)c2)CC1 (centres undefined),u,5.2%,x,-5.2%,20µM*
COc1cccc(N2CCN(C(=O)c3cnn(-c4ccc(C)cc4C)c3C3CCN(C(=O)OC(C)(C)C)CC3)CC2)c1,i,x,i,x,15.4%
COc1ccc(NC(=O)N(C)C[C@H]2Oc3c(NC(=O)c4nc5ccccc5s4)cccc3C(=O)N([C@@H](C)CO)C[C@H]2C)cc1,15.8µM*,-7.1%,i,-5.7%,14.2%
COC(=O)c1ccccc1NC(=O)CSc1nc(-c2ccccc2)cc(C(F)(F)F)n1,i,x,i,x,21.1%
CC(C)(C)c1ccc(-c2nc3n(c(=O)c2C#N)CCS3)cc1,i,-3.9%,i,-8.2%,20µM*
Cc1ccc2[nH]cc(C(c3ccccc3)c3ccc(Cl)s3)c2c1 (centres undefined),i,x,i,x,u
CCc1c(-c2ccccc2F)ncn1Cc1cccc(-c2ccccc2)c1,u,-23.5%,i,x,20µM*
CCN(CC)c1ccc(C2Nc3ccccc3-c3cc(C)nn32)cc1 (centres undefined),i,x,i,x,u
Cn1nc(C(=O)N2CCN(c3ccccc3)CC2)c2c1-c1ccccc1SC2,i,x,i,x,u
CC1CN(C(=O)/C=C/c2ccc([N+](=O)[O-])s2)CC(C)O1 (centres undefined),i,3.2%,i,2.8%,-5.8%[9.22 µM]
Oc1ccccc1/C=N/Nc1nccnc1Cl,i,14.1µM*,u,-7.2%,u
Cc1cc(C)c(S(=O)(=O)n2ccc3ccccc32)c(C)c1,i,6.7%,u,-10.5%,18.6%
Cc1ccc(-c2cc(-c3ccccc3Cl)c(C#N)c(N)n2)o1,i,3.7%,i,-3.5%,u
COc1ccc(CNC(=O)C[C@H]2C[C@H](C(=O)N3CCOCC3)[C@@]3(C)c4[nH]c5ccc(Cl)cc5c4CCN3C2=O)cc1OC,i,6.1%,i,-1.4%,9.0%
CC(=O)N1N=C(c2ccccc2)CC1c1cccc([N+](=O)[O-])c1 (centres undefined),i,3.6%,i,0.5%,12.6µM*
Oc1ccc(/C=N/Nc2ncc(Br)cn2)c(O)c1,i,17.8µM*,i,0.1%,10.4%

# Compound activity: PubChem BioAssay, National Center for Advancing Translational Sciences (NCATS)
